Each structure is given as a SMILES string. Among all 21,000 compounds or so, fewer than 10 were called active. A selection follows. Unmarked numbers belong to inactive results.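 The calls were made as follows: active = inhibition above 50% at the 20 µM single-dose screen; inactive = the rest.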

Alkaline phosphatase, tissue-nonspecific isozyme (Homo sapiens), sequence (P05186 whole entry, looked up): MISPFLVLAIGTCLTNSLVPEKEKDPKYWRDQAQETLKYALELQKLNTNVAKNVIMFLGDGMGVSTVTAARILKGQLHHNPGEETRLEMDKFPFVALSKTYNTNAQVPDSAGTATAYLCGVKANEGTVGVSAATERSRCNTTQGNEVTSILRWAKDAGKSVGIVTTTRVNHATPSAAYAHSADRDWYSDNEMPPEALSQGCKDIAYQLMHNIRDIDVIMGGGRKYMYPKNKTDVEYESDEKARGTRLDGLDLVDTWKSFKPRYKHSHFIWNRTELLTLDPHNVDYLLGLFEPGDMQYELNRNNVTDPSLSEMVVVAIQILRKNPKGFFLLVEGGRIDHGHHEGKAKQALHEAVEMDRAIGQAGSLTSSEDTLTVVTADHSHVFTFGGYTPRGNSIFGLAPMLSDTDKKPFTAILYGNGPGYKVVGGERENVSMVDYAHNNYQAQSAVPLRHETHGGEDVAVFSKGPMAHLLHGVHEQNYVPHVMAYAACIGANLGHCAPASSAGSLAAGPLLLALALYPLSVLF

The test has as its target Alkaline phosphatase, tissue-nonspecific isozyme (Homo sapiens) (UniProt P05186). The experiment in a line: blockers of alkaline phosphatase TNAP catalysis – biochemical, colorimetric, p-nitrophenol readout, primary screen (AID 615).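 Also: 0% = DMSO only wells and 100% = 1 mM levamisole wells.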 To be noted: purified TNAP, pNPP hydrolysis, absorbance 405 nm; at 20 µM; active compounds read high.
As for `CCOc1cccc(NC(=O)C2CCCN(S(=O)(=O)c3ccc(OC)cc3)C2)c1` (stereo unspecified), the inhibition is -1.6%.

Turning to `O=c1[nH]c(=O)n(Cc2ccco2)c2c1C(C(F)(F)F)(C(F)(F)F)N=C(c1ccco1)N2`, the inhibition was 1.6%.

In the case of `CCN(CC)C(=O)CSc1nnc(-c2ccc(S(=O)(=O)NCc3ccccc3Cl)cc2)o1`, the inhibition was 3.4%.

With `CCN(CC)CCN1C(=O)C(=O)/C(=C(/O)c2ccc(OC)c(OC)c2)C1c1ccccn1` (stereo unspecified), the inhibition is -8.8%.

As for `CCCOC(=O)C1=C(C)NC2=C(C(=O)C(C(=O)OC)C(C)C2)C1c1ccc(N(C)C)cc1` (stereo unspecified), the inhibition is 6.3%.

As for `COC(=O)c1cccc(NC(=O)CN2CCC(NC(=O)c3cc(OC)c(OC)c(OC)c3)CC2)c1`, the inhibition is 4.5%.

With `Cn1nnnc1SCC(=O)N1CCN(Cc2ccccc2)CC1`, the inhibition is 3.1%.

Regarding `CCn1c(Cc2ccccc2)nnc1SCc1nc2ccccc2c(=O)[nH]1`, the inhibition is 2.9%.

`c1ccc(-n2ncc3c(N4CCCC4)ncnc32)cc1`: the inhibition was 4.2%.

In the case of `CC1(C)C2CCC1(C)C(OC(=O)CCn1ccnc1)C2` (stereo unspecified), the inhibition was 3.3%.

For the molecule `Cc1cc(NC(=O)CCC(=O)N(c2cccc(F)c2)C(C(=O)NC2CCCC2)c2ccncc2)no1` (stereo unspecified), the inhibition is 2.9%.

For `CCn1c(SCC(=O)c2ccc(Cl)s2)nnc1-c1cccs1`, the inhibition is 3.7%.

For `COc1ccc2[nH]c3ccc(OC)cc3c2c1`, the inhibition was 6.8%.

On to `O=C(NCCN1CCOCC1)c1c(F)c(F)c(F)c(F)c1F`, for which the inhibition was -0.8%.

Regarding `CCOC(=O)c1ccc(N2C(=O)CC(Sc3nc(O)c(CC)c(=O)[nH]3)C2=O)cc1` (stereo unspecified), the inhibition was -2.3%.

On to `CC(C)c1nc(N2CCOCC2)c(C#N)c2c1COC(C)(C)C2`, for which the inhibition was -4.2%.

With `Cc1ccc2c(c1)c1ncn(CCC3=CCCCC3)c(=O)c1n2C`, the inhibition was 1.2%.

With `CC1(C)CC(=O)C2=C(C1)NCN(CCCN1CCOCC1)C2`, the inhibition was 3%.

Regarding `c1ccc2c(NCC3CCCO3)nc(-c3ccncc3)nc2c1` (stereo unspecified), the inhibition was 3.1%.

Turning to `Cc1ccn2cc(C(=O)NC3CCN(Cc4ccccc4)CC3)nc2c1`, the inhibition is -6.8%.

For the molecule `CCC(C)(C)n1nnnc1C(c1cccs1)N1CCN(Cc2ccccc2)CC1` (stereo unspecified), the inhibition is -10%.

Take `COc1ccc(NC(=O)CSc2nnc(-c3cccs3)n2Cc2ccco2)cc1OC`: the inhibition is 3.1%.

For the molecule `N#CNC1=NCN(CCc2ccccc2)CN1`, the inhibition was 4.9%.

Regarding `C=CCN1C(=O)C(O)(CC(=O)c2ccc(Cl)cc2)c2ccccc21` (stereo unspecified), the inhibition was 5.4%.

Regarding `CCc1ccc(-c2nnn(Cc3nc4ccccc4s3)n2)cc1`, the inhibition was 3%.

As for `O=C1[C@@H]2C(Cc3ccc(O)cc3)NC3(C(=O)Nc4ccc(F)cc43)[C@@H]2C(=O)N1c1ccc(F)cc1` (stereo partly specified), the inhibition is 1.7%.
